Records with an inconclusive call do not appear. Unmarked numbers belong to inactive results. Calls come from the whole dose curve; as a rule, active = well fitted cell-killing curve with a large enough effect; inconclusive = small, poorly fitted or top-dose-only effect, or effect the other way; inactive = flat fitted curve, though single readings scatter.
test system: Tov112D; assay: Primary qHTS to identify gynecologic anti-cancer compounds using libraries of approved drugs and bioactive compounds (AID 1345084); settings: Gynecologic cancer cell panel viability, ATPlite luminescence, 48 h; series mostly up to 57.5 µM; activity change, negative = cytotoxicity: at the top concentration; note: nearly all actives have a fitted effect of over 55% in size
Procedure, shortened: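 Measured: luminescence after ATPlite addition (15 min, RT). Exposure: 48 h, 37 C, 5% CO2.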
% is set by controls: 0 for no effect and ±100 for the full control effect.

SMILES	activity change, negative = cytotoxicity
NC(Cc1c[nH]c2ccccc12)C(=O)NC(CCC(=O)O)C(=O)O (stereo not drawn)	2.86%
C[C@@H]1O[C@@H](O[C@H]2[C@H](OC(=O)[C@]34CCC(C)(C)C[C@H]3C3=CCC5[C@@]6(C)C[C@H](O)[C@H](O[C@@H]7O[C@H](CO)[C@@H](O[C@@H]8O[C@H](CO)[C@@H](O)[C@H](O)[C@H]8O)[C@H](O)[C@H]7O)[C@@](C)(CO)C6[C@H](O)C[C@@]5(C)[C@]3(C)C[C@H]4O)OC[C@H](O)[C@@H]2O)[C@H](O)[C@H](O)[C@H]1O[C@@H]1OC[C@@H](O)[C@H](O[C@@H]2OC[C@](O)(CO)[C@H]2O)[C@H]1O (stereo partly drawn)	2.65% [at 6.55 µM]
CC(C)C1=CC2=CCC3[C@](C)(CCC[C@@]3(C)C(=O)O)C2CC1=O (stereo partly drawn)	11.7% [at 38.5 µM]
CC1(C)CC[C@]2(C(=O)O[C@@H]3O[C@H](CO)[C@@H](O)[C@H](O)[C@H]3O)CC[C@]3(C)C(=CCC4[C@@]5(C)C[C@@H](O)[C@H](O)[C@@](C)(CO)C5CC[C@]43C)C2C1 (stereo partly drawn)	-6.27% [at 25.3 µM]
COc1ccc([C@H]2Cc3cccc(O)c3C(=O)O2)cc1	-3.31%
O=C(O)C[C@@H](NC(=O)c1cc(-c2ccc(-c3ccncc3)cc2)cs1)c1ccccc1	-12.7%
C[C@@H]1CC[C@]2(C(=O)O)CC[C@]3(C)C(=CCC4[C@]5(C)C(CC[C@]43C)C(C)(C)[C@@H](O)[C@H](O)[C@@H]5O)C2[C@]1(C)O (stereo partly drawn)	12.2% [at 25.3 µM]
CCC(=O)NS(=O)(=O)c1ccc(-c2c(-c3ccccc3)noc2C)cc1	-2.2%
CC(C)(C)c1cc(CN2CCN(CC(O)c3ccc(Cl)cc3)CC2)cc(C(C)(C)C)c1O (stereo not drawn)	19.4%
CCOc1nc2cccc(C(=O)O)c2n1Cc1ccc(-c2ccccc2-c2noc(=O)[nH]2)cc1	20.3%
CC1(O)CCC2C(C(=O)O)=COC(OC3OC(CO)C(O)C(O)C3OC(=O)/C=C/c3ccc(O)cc3)C21 (stereo not drawn)	-1.71% [at 25.3 µM]
COc1c2c(c(C)c3c1C(=O)OC3)O[C@@]1(C)C[C@@H](O)[C@]34O[C@](OC)(CC[C@]3(C)[C@H]1C2)OC4(C)C	-2.08% [at 25.3 µM]
CN1Cc2c(N)cccc2C(c2ccccc2)C1 (stereo not drawn)	4.02%
COC(=O)CC1(O)C(=O)Nc2ccccc21 (stereo not drawn)	-0.772%
CC1=C2[C@@H]([C@H](C)CC[C@H]2/C=C(\C)C(=O)O)[C@H](O)C1	-6.14%
C[C@]12C=CC(=O)C=C1CC[C@@H]1[C@@H]2[C@@H](O)C[C@@]2(C)[C@H]1CC[C@]2(O)C(=O)COC(=O)CCC(=O)O	9.54%
O=C(/C=C/c1ccc(O)cc1)OC[C@]12O[C@H]1[C@@H](O)[C@@H]1C=CO[C@@H](O[C@@H]3O[C@H](CO)[C@@H](O)[C@H](O)[C@H]3O)[C@@H]12	4.9% [at 25.3 µM]
CC(=O)OCC(=O)O[C@@H]1[C@H]2[C@@H](OC(=O)c3ccccc3)[C@@H](C)C[C@]2(O)[C@H](OC(C)=O)C2(C)[C@H]3CC(C)(C)C(=O)[C@@H]3CC1(OC(C)=O)[C@@H]2OC(C)=O (stereo partly drawn)	6.01% [at 25.3 µM]
CN1C(=O)c2ccccc2-n2c(nc3ccccc3c2=O)[C@@]12O[C@H]2c1ccccc1	5.76% [at 38.5 µM]

SMILES	activity change, negative = cytotoxicity
C#Cc1cnc2[nH]c(=O)n(C(CC)CC)c2n1	11.5%
CCNC(=O)[C@H]1O[C@H](n2cnc3c(NCC(c4ccccc4)c4ccccc4)nc(C(=O)NCCNC(=O)NC4CCN(c5ccccn5)CC4)nc32)[C@H](O)[C@@H]1O	14.5%
C=C[C@H]1[C@H](O[C@@H]2O[C@H](CO)[C@@H](O)[C@H](O)[C@H]2O)OC=C2C(=O)OCC[C@]21O	12.8% [at 38.5 µM]
Nc1c(Br)cc(Br)cc1CNC1CCC(O)CC1 (stereo not drawn)	-13.3%
CCC(C)/C=C(C)/C=C/C1=CC2=C(Cl)C(=O)C(C)(OC(C)=O)C(=O)C2=CN1C1CCCCN(C(CCC(N)=O)C(=O)O)C1=O (stereo not drawn)	8.13% [at 25.3 µM]
CCC[C@@H]1C[C@@H](C(=O)N[C@@H]([C@H]2O[C@H](SC)[C@H](OP(=O)(O)O)[C@@H](O)[C@H]2O)[C@H](C)Cl)N(C)C1	-0.27% [at 25.3 µM]
COc1cc([C@H]2OC[C@@H]3[C@@H](c4ccc(O[C@@H]5O[C@H](CO)[C@@H](O)[C@H](O)[C@H]5O)c(OC)c4)OC[C@]23O)ccc1O	6.36% [at 25.3 µM]
COCCN(C)Cc1ccc2nc3sc(C(=O)N(C)C4CCCCC4)cn3c2c1	5.18%
CCC(=O)O[C@]1(C(=O)CCl)[C@@H](C)C[C@H]2[C@@H]3C[C@H](F)C4=CC(=O)C=C[C@]4(C)[C@@]3(F)[C@@H](O)C[C@@]21C	-0.676%
CC(C)CC(=O)n1cc(C(N)=O)c(=O)cc1C(O)c1ccccc1 (stereo not drawn)	-1.72% [at 38.5 µM]
CC1(C)CC[C@]2(C(=O)O[C@@H]3O[C@H](CO)[C@@H](O)[C@H](O)[C@H]3O)CC[C@]3(C)C(=CCC4[C@@]5(C)C[C@@H](O)[C@H](O)C(CO)(CO)C5CC[C@]43C)C2[C@@H]1O (stereo partly drawn)	-9.16% [at 25.3 µM]
OC[C@H]1O[C@@H](OC(CCCCc2ccc(O)cc2)CCc2ccc(O)cc2)[C@H](O[C@@H]2OC[C@](O)(CO)[C@H]2O)[C@@H](O)[C@@H]1O (stereo partly drawn)	-42.4% [at 25.3 µM]
Cn1c(=O)cc(N2CCCC(N)C2)n(Cc2ccccc2C#N)c1=O (stereo not drawn)	15.5%
CC[C@H]1OC(=O)C[C@@H](O)[C@H](C)[C@@H](O[C@@H]2O[C@H](C)[C@@H](O)[C@H](N(C)C)[C@H]2O)[C@@H](CCN2C[C@H](C)C[C@H](C)C2)C[C@@H](C)C(=O)/C=C/C(C)=C/[C@@H]1CO[C@@H]1O[C@H](C)[C@@H](O)[C@@H](OC)[C@H]1OC	21.4%
C[C@@H]1C[C@H]2[C@@H]3CCC4=CC(=O)C=C[C@]4(C)[C@@]3(F)[C@@H](O)C[C@]2(C)[C@@]1(O)C(=O)COP(=O)(O)O	6.16%
CC(=O)OC(C)OC(=O)C(C)c1ccc(-c2ccccc2)c(F)c1 (stereo not drawn)	8.45%
CCC(C)/C=C(C)/C=C/C1=CC2=C(Cl)C(=O)C(C)(OC(C)=O)C(=O)C2=CN1CCCC(=O)O (stereo not drawn)	3.22% [at 25.3 µM]
CC(C)CC1(C(=O)OCc2ccc(O[C@@H]3O[C@H](CO)[C@@H](O)[C@H](O)[C@H]3O)cc2)CC(=O)OC(C(=O)O)CC(=O)OCC2OC(O1)C(OC(=O)/C=C/c1ccc(O)cc1)C(O)C2O (stereo partly drawn)	0.377% [at 11.6 µM]
OC[C@H]1O[C@@H](OCCc2ccc(O)cc2)[C@H](O)[C@@H](O)[C@@H]1O	1.49%

Reference: PubChem BioAssay (NCATS)
